Compound activity: PubChem, National Center for Advancing Translational Sciences (NCATS)
FH mod = Identification of activators of human fumarate hydratase by quantitative high-throughput screening; Potency, µM (top dose mostly 79.9 µM), inactives show at the highest dose activity change, negative = inhibition, actives largely listed as inhibitors; actives 0.22% (n = 54,000); Fumarate hydratase, mitochondrial (Homo sapiens), P07954; FH coupled MDH/diaphorase resazurin fluorescence, 15 min; also: potency is read from the fitted curve at half-maximal effect; % is scaled to controls: 0 for no effect and ±100 for the full control effect; the screen sought activators but most active calls are inhibition curves; nearly all actives have a fitted effect of over 45% in size
DRV1 agonist = agonists of human resolvin D1 receptor DRV1 (GPR32) | actives 2.5% (n = 48,000) | AID 1346428 | CHO-K1 GPR32 beta-arrestin PathHunter luminescence, 90 min; zero percent set by DMSO-only wells | activation, % at 76.9 µM;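 active = activation of at least 60% and not above a set upper limit, about 1 call in 100 departs from these limits; inconclusive = activation of 40% to 60%, or above that upper limit; inactive = activation under 40%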; also: 0% is about no effect
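Agonism was scored by beta-Gal fragment complementation (chemiluminescent read, 1 h detection at ambient temperature) reporting beta-arrestin binding to GPR32 in engineered CHO-K1 cells. Compound treatment lasted 90 min at 37 C, normalized to a DMSO basal control.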
p53null 39C kill = selectivity test: cytotoxicity in p53 null cells, nonpermissive temperature | H1299 p53-null (neo) cells, 39C, ATPlite viability, 24 h | Potency, µM (titrated, usually from 46.1 µM), for inactives: at the top dose activity, negative = cell killing, most hits filed as cytotoxic | actives 0.97% (n = 55,000) | AID 904;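 also: potency is read from the fitted curve at half-maximal effect; 0% = DMSO only and -100% = full killing by 100 µM tamoxifen; nearly all actives have a fitted effect of over 50% in size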
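Luminescent ATP signal reported cell survival after H1299 lines (neo, p53 null; or p53 A138V) received up to 46 uM compound and 24 hr incubation at 39C.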
p53null 32C tox = selectivity test: cytotoxicity in p53 null cells, permissive temperature; AID 903; H1299-neo p53 null cells, ATP luminescence, 24 h, 32C; Potency, µM (titrated, usually from 46.1 µM), for the others: at the top dose activity change, negative = cytotoxicity, hits mostly cytotoxic; actives 0.62% (n = 55,000);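 also: potency is read from the fitted curve at half-maximal effect; 0% = DMSO only and -100% = full killing by 100 µM tamoxifen; nearly all actives have a fitted effect of over 55% in size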
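Cytotoxicity: H1299-neo (no p53), 32C, 24 h treatment. Concentrations up to 46 uM. Readout cellular ATP, luminescence. Normalization to DMSO basal and tamoxifen 100 uM maximal kill.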
GALC G270D act = galactocerebrosidase G270D activity enhancement, cell-based | 145M-Twi-hGALC-G270D cells (Twitcher mouse brain line with human GALC G270D), HMU-beta-Gal fluorescence, 48 h | Potency, µM (highest dose often 57.5 µM), hits mostly activators | actives 0.1% (n = 45,000) | AID 1159614; also: potency is read from the fitted curve at half-maximal effect; 0% is about no effect; nearly all actives have a fitted effect of over 65% in size
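Mutant human GALC (G270D), stably expressed in a Twitcher mouse brain cell line lacking endogenous GALC, is measured in live-treated cells via 6-hexadecanoylamino-4-methylumbelliferyl-β-galactoside hydrolysis (0.1 mM final, pH 5.2) with fluorescent detection.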
NTMT1 inh = NTMT1 methyltransferase inhibition | Q9BV86 | NTMT1 MTase-Glo SAH luminescence, purified enzyme | Potency, µM (series often up to 114 µM), inactives show at the highest dose activity change, negative = inhibition, usual class: inhibitors | actives 2.5% (n = 59,000) | AID 1645870;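 also: potency is read from the fitted curve at half-maximal effect; plate controls were DMSO vehicle for no effect and no enzyme for full effect; nearly all actives have a fitted effect of over 65% in size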
Target sequence (Q9BV86 whole entry, looked up): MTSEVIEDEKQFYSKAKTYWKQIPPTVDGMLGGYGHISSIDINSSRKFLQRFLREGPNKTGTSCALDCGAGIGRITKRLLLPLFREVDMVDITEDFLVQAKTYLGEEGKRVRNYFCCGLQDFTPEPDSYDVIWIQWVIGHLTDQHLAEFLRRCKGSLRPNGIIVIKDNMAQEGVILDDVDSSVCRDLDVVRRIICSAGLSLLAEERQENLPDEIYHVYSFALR
Numbers without * were called inactive; i = inactive; ? = inconclusive; / = no result shown; ! = not active in a repeat; [ ] = remark or other dose. Most compounds without a hit are left out; they make up all but 3.9% or so of the library. Unless noted, calls follow the shape of the dose curve; as a rule, active = well fitted curve in the direction sought with a large enough effect; inconclusive = small, poorly fitted or top-dose-only effect, or another doubt; inactive = no such curve, though single readings can be large; an effect the other way counts as inactive or inconclusive.

SMILES	FH mod	DRV1 agonist	p53null 39C kill	p53null 32C tox	GALC G270D act	NTMT1 inh
CC1(C=O)CCCC2(C)C1CCC13CC(CO)C(CCC12)C3 (stereo not drawn)	0.2%	/	/	/	/	-8.6%[57.5 µM]
Cc1ccc(CNC(=O)c2ccc(NC(=O)c3nsc4ccccc34)cc2)cc1	2.6%	-9.0	-22.8%	-14.3%	i	0.4%
C=C(C)C1CC(O)C(C)C12CC(O)C1(C)OC1C2O (stereo not drawn)	?	/	/	/	/	14.0%[57.5 µM]
Fc1ccc(C2=CC(c3ccc(F)cc3)n3c(nc4ccccc43)N2)cc1 (stereo not drawn)	-3.1%	-43.2	10µM*	12.6µM*	i	8.4%
O=C(Nc1ncc([N+](=O)[O-])s1)c1cccs1	0.0%[53.3 µM]	-39.7	/	/	i	39.8µM*
CCc1ccc(N=C2NC(=O)CC(C(=O)Nc3ccc(OC)cc3)S2)cc1 (stereo not drawn)	-17.4%	91.7*	-1.7%	-0.3%	i	-19.6%
C=C(C(=O)OC[C@H]1O[C@@H](OC(=O)/C=C/c2ccccc2)[C@H](O)[C@@H](O)[C@@H]1O)C(O)CO (stereo partly drawn)	-0.3%[53.3 µM]	/	/	/	/	-3.2%[29.8 µM]
COc1ccc(C)cc1S(=O)(=O)Nc1cccc(-c2ccc(N3CCC(C)CC3)nn2)c1	/	5.9	-9.7%	-11.1%	/	/
O=C(NCCCN1CCN(c2ccccc2F)CC1)c1cc2c(s1)-c1ccccc1OC2	-18.4%	7.3	31.6µM*	7.2%	i	-1.0%
COc1ccc(CCN2CCN(CCCc3ccccc3)CC2)cc1OC	3.0%	/	/	/	/	89.1µM*!
Cc1ccccc1CNC(=O)c1ccc(NC(=O)c2nsc3ccccc23)cc1	-17.6%	-20.1	?	?	i	-24.4%
Cc1cc(NC(=O)CCNS(=O)(=O)c2ccc3c(c2)CCCC(=O)N3)ccc1Br	-13.7%	100.4*	-3.7%	0.2%	i	-0.5%
Cc1nc(CN=C2NC3=C(C(=O)CCC3)C(c3[nH]ncc3Cl)N2)cs1 (stereo not drawn)	/	/	/	/	/	-3.3%[57.5 µM]
COc1ccc(CNC(=O)CN(c2ccc(C)cc2)S(=O)(=O)c2c(C)n[nH]c2C)cc1	-0.8%	-2.4	3.4%	7.2%	i	1.1%
C[C@@H](NC(=O)c1cc(C(=O)N[C@@H](Cc2ccccc2)[C@H](O)CNC2CC2)cc(N(C)S(C)(=O)=O)c1)c1ccccc1	2.6%	/	/	/	/	5.2%[57.5 µM]
Oc1ccc(C2CNCc3sccc32)cc1O (stereo not drawn)	8.91µM*	5.6	/	/	/	/
CCOC(=O)c1cccc(NC(=O)CSc2cc(=O)n(C)c3ccccc23)c1	?	-6.2	7.8%	4.8%	i	6.8%
Cc1ccc(NS(=O)(=O)c2ccc(-n3cccn3)cc2)c(Br)c1	-13.1%	71.7*	3.9%	10.8%	i	0.5%
CC1=C2[N-][C@H]([C@H](CC(N)=O)[C@@]2(C)CCC(=O)NC[C@@H](C)OP(=O)([O-])O[C@H]2[C@@H](O)[C@@H](n3cnc4cc(C)c(C)cc43)O[C@@H]2CO)[C@]2(C)N=C(C(C)=C3N=C(C=C4N=C1[C@@H](CCC(N)=O)C4(C)C)[C@@H](CCC(N)=O)[C@]3(C)CC(N)=O)[C@@H](CCC(N)=O)[C@]2(C)CC(N)=O.O.[Co+2]	/	/	/	/	/	50.1µM*
CC(C)C1C(=O)Nc2ccc(S(=O)(=O)NCCc3ccc(Cl)cc3)cc21 (stereo not drawn)	-0.2%	87.3*	14.6%	20.3%	i	-7.3%
OC[C@@]1(O)CO[C@H](OC[C@H]2O[C@@H](OC(CCCCc3ccc(O)cc3)CCc3ccc(O)cc3)[C@H](O)[C@@H](O)[C@@H]2O)[C@@H]1O (stereo partly drawn)	5.4%[20.6 µM]	/	/	/	/	11.4%[12.6 µM]
CS(=O)(=O)Nc1ccc(-c2nc3ccccc3s2)cc1	-8.9%	100.3*	1.58µM*	3.98µM*	i	-11.8%
O=C(Nc1nc2nc(-c3ccccc3)cc(=O)n2[nH]1)c1ccc(Cl)cc1	3.9%	7.1	-18.6%	-3.7%	i	50.1µM*
CN(CC[C@@H](Oc1ccc(C(F)(F)F)cc1)c1ccccc1)CC(=O)O	-12.3%[53.3 µM]	-1.6	/	/	/	/
O=C(Nc1ccc(Cl)cc1)N1CCC(c2ccccc2)C1 (stereo not drawn)	-4.1%	2.1	?	3.98µM*	i	8.0%
